Screening results deposited in PubChem by several laboratories.
C-LANA FP: inhibitors of KSHV C-LANA binding to DNA, primary screen, biochemical, fluorescence polarization, FAM-LBS DNA, MBP-C-LANA, single point; inhibition, % at 9 µM; 0.078% of 340,000 active; AID 504423, 2011;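 active means highest replicate inhibition at or above 60% at 9 µM, even if other replicates fall short; inactive means all replicates below 60% inhibition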
RTF Ca sens act: cardiac RTF calcium sensitivity activators, primary screen, biochemical, IANBD-TnC fluorescence, EC20 calcium; Troponin I, cardiac muscle (Homo sapiens) + Troponin T, cardiac muscle (Homo sapiens) + …; IANBD-labeled TnC RTF fluorescence at EC20 calcium; 0% EC20 calcium, 100% full calcium; activation, % at 7.2 µM; 0.24% of 340,000 active; AID 493008, 2010;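 active means activation above the mean over all tested compounds plus 3 SD, cut at about 30% in these data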;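 further: rise in fluorescence read as greater calcium sensitivity of cardiac thin filaments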
LANA-H2B inh: blockers of LANA interaction with H2A/H2B – biochemical, FP readout, HTS, primary screen. Protein LANA1 (Human herpesvirus 8 type P (isolate GK18)), Q9QR71. cell-free LANA-H2A/H2B peptide, fluorescence polarization. inhibition, % (test concentration not listed). 0.6% of 320,000 active; in the data active means inhibition mostly above about 10%, no sharp cut-off; inactive means mostly below about 6.7%
Keap1-Nrf2 PPI: Keap1-Nrf2 protein-protein interaction inhibitors, primary screen, biochemical, fluorescence polarization, single point. Kelch-like ECH-associated protein 1 (Homo sapiens), Q14145. Keap1 Kelch-Nrf2 peptide fluorescence polarization, 1536-well. inhibition, % at 9.4 µM. 0.15% of 340,000 active; in the data active means inhibition above about 12%;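 further: human Keap1 Kelch domain with fluorescein labeled Nrf2 9mer peptide probe; higher means more block of Keap1 binding to Nrf2 peptide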
Target sequence (Q14145 whole entry, looked up, the tested form may be a part): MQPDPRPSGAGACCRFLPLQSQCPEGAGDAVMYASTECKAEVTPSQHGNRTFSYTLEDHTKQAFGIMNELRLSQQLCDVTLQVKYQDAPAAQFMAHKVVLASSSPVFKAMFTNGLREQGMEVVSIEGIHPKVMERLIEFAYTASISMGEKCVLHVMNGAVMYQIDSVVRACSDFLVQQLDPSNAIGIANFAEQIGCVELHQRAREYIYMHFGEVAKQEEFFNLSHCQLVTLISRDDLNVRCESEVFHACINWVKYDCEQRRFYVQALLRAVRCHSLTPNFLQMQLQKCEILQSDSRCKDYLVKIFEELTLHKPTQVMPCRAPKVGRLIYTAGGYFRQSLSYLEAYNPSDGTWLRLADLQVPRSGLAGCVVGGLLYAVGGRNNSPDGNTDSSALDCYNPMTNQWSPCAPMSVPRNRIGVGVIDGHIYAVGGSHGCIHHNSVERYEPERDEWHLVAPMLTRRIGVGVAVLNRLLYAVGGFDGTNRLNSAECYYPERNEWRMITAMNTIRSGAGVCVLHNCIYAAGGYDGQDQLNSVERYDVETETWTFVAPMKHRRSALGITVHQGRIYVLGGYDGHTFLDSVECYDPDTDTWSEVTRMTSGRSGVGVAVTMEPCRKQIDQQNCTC
Cardiac RTF inh: cardiac RTF calcium sensitivity inhibitors, primary screen, biochemical, IANBD-TnC fluorescence, EC70 calcium | Troponin I, cardiac muscle (Homo sapiens) + Troponin T, cardiac muscle (Homo sapiens) + … | IANBD-labeled cardiac RTF, Ca2+ fluorescence | inhibition, % at 7.15 µM | 0.12% of 340,000 active | AID 493244, 2011;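 active means inhibition above the mean inhibition of all tested compounds plus 3 SD, cut at about 17% in these data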;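 further: assay run at fixed EC70 calcium of 1.6 mM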
Each line names hits and unclear results; the compound was inactive in the other large screens; ! = a repeat was not active. Compounds with a hit are over-represented: about 0.98% of the library has one in this group of screens.

Cc1cc2c(C(F)(F)F)cc(=O)oc2c2c1NCCC2	RTF Ca sens act 63
O=Cc1c(C(=O)O)n(Cc2ccc(Cl)cc2)c2ccccc12	RTF Ca sens act 320
CN1C(=O)C(=Cc2ccc(N3CCOCC3)o2)C(=O)N(C)C1=O	RTF Ca sens act 72
CCc1ccccc1N1C(=O)/C(=C/c2ccc(N3CCN(C)CC3)o2)C(=O)NC1=S	RTF Ca sens act 65
Cc1ccc(Sc2ccc(C=C3C(=O)N(C)C(=O)N(C)C3=O)o2)cc1	none
O=C1NC(=O)N(Cc2ccccc2)C(=O)/C1=C\N1CCCc2ccccc21	RTF Ca sens act 36
COC(=O)C1=C(c2ccc(Cl)c(C(F)(F)F)c2)C[C@@H]2CC[C@H]1N2C(=O)NCC1CC1	none
CC(C(=O)c1c[nH]c2ccccc12)N1CCSCC1 (centres undefined)	LANA-H2B inh 23
CC(C(=O)c1c[nH]c2ccccc12)N1CCOCC1 (centres undefined)	none
CN1C(=O)C(=Cc2ccc(N3CCCCCC3)o2)C(=O)N(C)C1=S	RTF Ca sens act 58
Cc1c(C=O)c2ccccc2n1Cc1ccccc1	none
COP(=S)(OC)SCN1C(=O)c2ccccc2C1=O	LANA-H2B inh 23
COc1cccc2c1C(=O)c1c(O)c3c(c(O)c1C2=O)CC(O)(C(C)=NO)CC3OC1CC(N)C(O)C(C)O1 (centres undefined)	C-LANA FP 114, RTF Ca sens act 166 (no result: LANA-H2B inh)
Cc1ccc2c(c1)C1CN(C)CCC1N2C(=O)/C(C#N)=C/c1ccc2c(c1)OCO2 (centres undefined)	none
N#CC(C#N)=Cc1ccc(-c2ccccc2F)o1	RTF Ca sens act 36
C[N+]1(C)[C@@H]2CC[C@H]1CC(OC(=O)C(CO)c1ccccc1)C2 (some centres undefined)	LANA-H2B inh 37!
COC(=O)C1=C(c2ccccc2OCc2ccccc2)C[C@@H]2CC[C@H]1N2C(=O)NCCN1CCOCC1	none
Cc1cccc(N2C(=O)/C(=C/c3ccc(N4CCN(C)CC4)o3)C(=O)NC2=S)c1C	RTF Ca sens act 89
O=C1NC(=O)C(=CN2CCc3ccccc32)C(=O)N1	none
C=CC(=O)NCNC(=O)C=C	LANA-H2B inh 10
COc1ccc(C(c2ccc(OC)cc2)C(Cl)(Cl)Cl)cc1	none
CCCCn1c(O)c(C(=O)/C=C/c2c[nH]c3ccccc23)c(=O)[nH]c1=O	RTF Ca sens act 67
Fc1cccc(C2NCc3ccccc3-n3cccc32)c1 (centres undefined)	none
C/C=C/c1ccc2c(c1)OCO2	LANA-H2B inh 11
C[N+]1(C)C2CCC1CC(OC(=O)C(CO)c1ccccc1)C2 (centres undefined)	none
COc1ccc(N2C(=O)/C(=C/c3ccc(C)o3)C(=O)NC2=S)c(OC)c1	none
CCC(=NCc1cccnc1)c1c(O)n(-c2ccc(C)cc2)c(=O)[nH]c1=O	none
Cc1cc(OCCCC(=O)NCc2cccs2)ccc1Cl	LANA-H2B inh 23
CC(=O)CCC(C)=O	LANA-H2B inh active
Fc1ccc(C(OCCN2CCCC2)c2ccc(F)cc2)cc1	none
COc1cc2c(c(OC)c1OC)-c1ccc(O)cc1[C@@H](NC(C)=O)CC2	none
O=C(OCC(=O)c1ccc([N+](=O)[O-])cc1)/C(=C/c1ccc(Cl)cc1)NC(=O)c1ccccc1	none
COc1ccc2c(C)c(CCC(=O)N3C[C@H]4C[C@@H](C3)c3cccc(=O)n3C4)c(=O)oc2c1	none
CCOP(=S)(OCC)Oc1nc(Cl)c(Cl)cc1Cl	LANA-H2B inh active
Cc1cc(OCC(=O)NCc2ccncc2)c2c3c(c(=O)oc2c1)CCC3	LANA-H2B inh 16
Fc1ccc(C(OCCN2CCCC2)c2ccc(Br)cc2)cc1 (centres undefined)	LANA-H2B inh 13
CCOC(=O)CC(SP1(=S)OCC2(CC=CCC2)CO1)C(=O)OCC (centres undefined)	none (no result: LANA-H2B inh)
